This is a sample that favours compounds with a hit; in the whole collection about 1.6% have one here.
KCNQ2 enhance: potentiators of rat KCNQ2 potassium channel. AID 2239, 2010. CHO-K1 KCNQ2, FluxOR thallium flux fluorescence; active compounds read high. B-score at 10 µM. hit rate 0.54% among 310,000. Potassium voltage-gated channel subfamily KQT member 2 (Rattus norvegicus), O88943;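 active = fluorescence ratio B-score at least 3 SD of library B-scores, with initial fluorescence B-score within 3 of them, cut at about 5.3 in these data; same plate scores as AID 2156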;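 note: B-score of peak minus minimum over baseline fluorescence ratio after K+ and Tl+ stimulus; positive B-score means potentiation of KCNQ2 with more thallium influx and brighter signal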
Target sequence (O88943 whole entry, looked up): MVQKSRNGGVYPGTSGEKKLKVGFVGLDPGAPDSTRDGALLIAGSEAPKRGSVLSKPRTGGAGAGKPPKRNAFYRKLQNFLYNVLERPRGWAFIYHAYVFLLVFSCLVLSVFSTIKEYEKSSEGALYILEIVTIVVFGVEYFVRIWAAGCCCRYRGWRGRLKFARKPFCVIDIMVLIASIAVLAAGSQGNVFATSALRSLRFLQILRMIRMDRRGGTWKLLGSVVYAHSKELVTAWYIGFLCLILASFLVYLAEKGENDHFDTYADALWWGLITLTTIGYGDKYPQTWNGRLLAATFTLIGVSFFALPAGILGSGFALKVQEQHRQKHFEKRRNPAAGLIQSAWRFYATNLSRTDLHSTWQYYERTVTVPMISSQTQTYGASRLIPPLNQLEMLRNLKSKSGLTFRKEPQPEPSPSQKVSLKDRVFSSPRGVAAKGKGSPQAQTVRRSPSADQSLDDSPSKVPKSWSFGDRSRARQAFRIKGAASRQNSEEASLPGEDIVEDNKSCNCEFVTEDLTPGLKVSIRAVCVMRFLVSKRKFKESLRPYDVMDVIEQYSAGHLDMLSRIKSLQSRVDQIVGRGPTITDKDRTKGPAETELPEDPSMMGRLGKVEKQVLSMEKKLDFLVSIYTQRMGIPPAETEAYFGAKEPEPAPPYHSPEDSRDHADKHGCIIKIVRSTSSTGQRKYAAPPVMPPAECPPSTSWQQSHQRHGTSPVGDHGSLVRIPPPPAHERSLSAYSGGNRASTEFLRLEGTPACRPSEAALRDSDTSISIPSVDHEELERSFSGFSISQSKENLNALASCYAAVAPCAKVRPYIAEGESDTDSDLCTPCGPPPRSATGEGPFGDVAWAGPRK
KCNQ2 block: rat KCNQ2 potassium channel inhibitors, primary screen, cell-based, CHO-K1, FluxOR thallium flux, B-score | Potassium voltage-gated channel subfamily KQT member 2 (Rattus norvegicus), O88943 | 20 min; active compounds read low | B-score at 10 µM | hit rate 1.1% among 310,000 | AID 2156, 2009;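 active = fluorescence ratio B-score at most minus 3 library SDs, with starting brightness B-score within 2 library SDs, cut at about -5.5 in these data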
Numbers without * were called inactive; i = inactive; . = not tested or not shown.

SMILES	KCNQ2 enhance	KCNQ2 block
CCCC1=NN2C(=N)/C(=C\c3ccc(OCCOc4ccc(NC(C)=O)cc4)c(OC)c3)C(=O)N=C2S1	1.57	i
Cc1ccc(C(=O)C(OC(=O)CN2C(=O)c3ccccc3C2=O)c2ccccc2)cc1 (stereo not given)	1.92	i
CCCCN(C(=O)c1ccc(S(=O)(=O)N2CCCC2)cc1)C1CCS(=O)(=O)C1 (stereo not given)	0.76	i
Cc1ccc(Cl)cc1N1CCN(C(=O)C2(S(=O)(=O)c3ccc(Cl)cc3)CC2)CC1	-6.15	-6.15*
CC(=O)n1cc(Nc2ccc([N+](=O)[O-])cc2)c2ccccc21	0.03	i
COc1ccc(-c2ccc(CO)o2)cc1N	0.56	i
CCOc1ccccc1C(=O)N1CCN(c2ccc(C(F)(F)F)cn2)CC1	1.43	i
CCOc1ccc(OCCC(=O)OCC(=O)Nc2ccc(N3CCOCC3)cc2)cc1	0.66	i
CCCC(=O)Oc1ccc(C2NC(=O)c3ccccc3O2)cc1 (stereo not given)	1.14	i
COc1cccc(CN2CC(C(=O)NCCCCc3ccccn3)CCC2=O)c1 (stereo not given)	0.45	i
COc1cccc(C2Nc3ccc4ccccc4c3C3=C2C(=O)CCC3)c1O (stereo not given)	0.52	i
CC1(C)CC2CC(C)(CN2C(=S)NC(=O)c2ccccc2Cl)C1 (stereo not given)	10.3*	i
CN(C)S(=O)(=O)c1cccc(C(=O)Nc2ccccc2Cl)c1	0.02	i
O=C(Nc1cccnc1Oc1ccc(Cl)cc1)c1cccc2ccccc12	-5.99	-5.99*
CN(CC(=O)Nc1ccc2c(c1)OCO2)S(=O)(=O)c1cccs1	0.81	i
COc1ccc(-n2nnnc2CNC(=O)C2CC(=O)N(c3ccc(Cl)cc3)C2)cc1 (stereo not given)	.	i
Cc1ccccc1NC(=O)CSCc1nc(N)nc(Nc2ccccc2C)n1	5.7*	i
COc1c(C)cc(C(=O)C2CCCN(Cc3ccc(Oc4ncccn4)cc3)C2)cc1C (stereo not given)	.	i
Cc1cc2c(cc1S(=O)(=O)CCC(=O)NCCc1ccccc1)OCC(=O)N2	2.74	i
Cc1ccc(-c2cc(-c3ccc(C)o3)nc(N)c2C#N)cc1	.	i
C=CCn1c(SCC(=O)c2cccs2)nc2sc(C)c(C)c2c1=O	.	i
O=S(=O)(c1cc(F)ccc1F)N1CCC2(CC1)OCCO2	.	i
Cn1c(=O)c(=O)n(C)c2cc(N3CCCC3)c(NS(=O)(=O)c3ccc(Cl)cc3)cc21	.	i
CN(CC(=O)Nc1ccc(Cl)c(C(F)(F)F)c1)C(=O)Cc1ccsc1	.	i
C/C(=N\NC(=O)c1ccoc1C)c1cccc2ccccc12	11.7*	i
SMILES	KCNQ2 enhance	KCNQ2 block
COC(=O)c1ccc(C)c(NC(=S)NCc2ccc(Cl)cc2)c1	0.41	i
CCCN(CCC)CCCNC(=O)c1ccc(CS(=O)(=O)c2c(Cl)cccc2Cl)o1	.	i
CC(OC(=O)Cc1c[nH]c2ccccc12)C(=O)Nc1ccc(S(N)(=O)=O)cc1 (stereo not given)	.	i
O=C(c1cc(-c2ccc(Br)cc2)nc2ccccc12)N1CCC1	-6.44	-6.44*
CC1CCCN(C(=O)c2nn(C)c3c2CSc2ccccc2-3)C1 (stereo not given)	.	i
Cc1ccc(S(=O)(=O)n2c(C)nc3ccccc32)cc1	-7.28	-7.28*
CNC(=S)N(CCc1c(C)[nH]c2ccccc12)Cc1cccnc1	1.27	i
CCc1noc(C)c1C(=O)Nc1cc(Cl)ccc1N1CCCC1	.	i
CCc1ccccc1NC(=O)CN(C1CCCCC1)S(C)(=O)=O	.	i
C[C@@H](C(=O)NCCc1ccccc1)N1C(=O)N2CCc3c([nH]c4ccccc34)[C@@]2(C)C1=O	-9.14	-9.14*
Cc1ccc(S(=O)(=O)N2CCN(Cc3ccco3)CC2)cc1C	.	i
CC(c1ccco1)N(C(=O)C12CC3(C)CC(C)(CC(C)(C3)C1)C2)c1ccccn1 (stereo not given)	-6.27	-6.27*
O=C(c1sc2ccccc2c1Cl)N1CCN(c2ccc(F)cc2)CC1	-6.59	-6.59*
O=C(NC(=S)N1CCN(Cc2ccc3c(c2)OCO3)CC1)c1cccc(Br)c1	9.47*	i
Cn1c(C(=O)N2CCN(c3ccccc3)CC2)cc2cc(Cl)ccc21	.	i
CCOC(=O)C1(CCOC)CCN(C(=O)Cc2ccc3ccccc3c2)CC1	0.53	i
Cc1ccc(S(=O)(=O)N2CCN(C(=O)CSc3ccccn3)CC2)c(C)c1	.	i
CN(CC(=O)Nc1cc(Cl)cc(Cl)c1)Cc1cccs1	-5.58	-5.58*
CC(C)Oc1cccc(C(=O)Nc2ccccc2N2CCOCC2)c1	.	i
Cc1cc(NCc2ccccc2)nc2ccccc12	2	i
Cc1ccccc1NC(=O)CSc1nnc(-c2ccoc2C)n1CCc1ccccc1	-5.55	-5.55*
CCCc1nc(SCC(=O)N2CCCCCC2)c2c(=O)n(C)c(=O)n(C)c2n1	19*	i
COc1cc2c(cc1OC)CN(c1ccc(C(N)=O)cc1[N+](=O)[O-])CC2	0.68	i
COc1ccc(C(=O)OC(C)C(=O)NC(C)CCc2ccccc2)cc1OC (stereo not given)	0.67	i
Cc1cc2cc(C(c3nnnn3C3CCCC3)N(Cc3cccnc3)Cc3ccco3)c(=O)[nH]c2cc1C (stereo not given)	-6.02	-6.02*
SMILES	KCNQ2 enhance	KCNQ2 block
CC1(C)C(=S)N(Cc2ccccc2)c2ccccc21	-6.58	-6.58*
CN(Cc1cccc(F)c1)CC(O)COCc1ccccc1Cl (stereo not given)	.	i
O=C(Nc1ccc(S(=O)(=O)NCc2ccccc2)cc1)C1CCCCC1	.	i
O=[N+]([O-])c1ccc2c(c1)C=C1CCCCC1(N1CCCCC1)O2 (stereo not given)	-5.74	-5.74*
CCc1ccc(NC(=O)CSCCO)cc1	0.6	i
COc1ccc2c(c1)C(C)CC(C)(C)N2C(=O)Nc1ccccc1 (stereo not given)	.	i
N#Cc1ccc(CN2CCN(C(=O)CC(NC(=O)c3ccccc3)c3ccccc3)CC2)cc1 (stereo not given)	0.31	i
Cc1cc(NC(=O)CSc2nnc(COc3ccccc3)n2Cc2ccco2)no1	0.85	i
Cc1ccc(O)c(NC(=O)C2CC(c3cccc(Br)c3)=NO2)c1 (stereo not given)	.	i
Cc1ccc(CN2CC(C(=O)N3CC=C(c4ccccc4)CC3)CC2=O)cc1 (stereo not given)	.	i
Clc1ccccc1CN(Cc1ccccc1)C(c1cccs1)c1nnnn1C1CCCC1 (stereo not given)	-5.84	-5.84*
CCC(=O)Nc1nc(NCc2ccccc2OC)n(-c2ccccc2)n1	.	i
Cn1c(Cc2cccs2)nnc1SCC(=O)N1CCCc2ccccc21	.	i
CN(C)S(=O)(=O)c1cc([N+](=O)[O-])ccc1N1CCCCCC1	.	i
Cc1ccc(-c2noc(CN(C(=O)CCN3C(=O)c4ccccc4C3=O)C(C)C)n2)cc1	-5.71	-5.71*
COc1ccccc1Nc1cc(C(=O)N2CCc3ccccc3C2)c2ccccc2n1	-6.28	-6.28*
Cc1cccc(OCc2nnc(SCC(=O)N3c4ccccc4CC3C)n2C)c1C (stereo not given)	-6.03	-6.03*
CCOc1ccccc1NC(=O)c1ccccc1-c1ccccc1	-5.58	-5.58*
CCOC(=O)N1CCN(CC(=O)Nc2sc(CC)cc2C(=O)c2ccc(OC)cc2)CC1	-5.93	-5.93*
